Five compounds from PubChem BioAssay can be followed below.

Assay [1] has as its system Human papillomavirus type 1a protein E7 (residues 44-93). The assay is described as follows: small molecules binding HPV E7 44-93 – biochemical, small-molecule microarray, residues 44-93, 635 nm fluorescence, primary screen (AID 1108).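 Note: E7 fragment applied at 1 µg/mL in TBST for 1 h at 4 C; score combines spot fluorescence with its signal to noise ratio.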 As to conditions: fluorescence 635 nm, higher = more signal.
Assay [2] in a line: hepatitis C replication reporter changes, two-sided – Huh7 cells, luciferase reporter, HCV replication inhibitor project, primary screen (AID 1109).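 Note: huh7 hepatoma cells harbouring a luciferase neomycin HCV replicon reporter; luciferase luminescence as measure of HCV replicon replication; test concentration not given here.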 As to conditions: Huh7 HCV replicon luciferase reporter, 48 h; higher = more signal. On the technique in general: In a reporter assay the amount or activity of a reporter protein is the signal.
Assay [3] has as its target Left-right determination factor 2 (Homo sapiens) (UniProt O00292). The assay is described as follows: small molecules binding LEFTY2 protein – biochemical, small-molecule microarray, 635 nm fluorescence scan, primary screen (AID 1110). As to conditions: higher = more signal.
Assay [4] concerns the target Calmodulin-1 (Homo sapiens) (UniProt P0DP23). The assay is described as follows: small molecules binding calmodulin-1 with EGTA – biochemical, small-molecule microarray, Cy5-labelled CALM1, profiling panel (AID 1111).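 Note: labelled calmodulin applied in Tris saline Tween buffer holding calcium plus EGTA and DTT.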 The note with it: Cy5-CALM1 binding fluorescence, higher = more signal.
Assay [5] shares this target. The assay is described as follows: small molecules binding Ca-loaded calmodulin-1 – biochemical, small-molecule microarray, Cy5-labelled CALM1, plus calcium, artefact control for SMM control-protein annotation, profiling panel (AID 1112).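 Note: score merges spot fluorescence with signal to noise from triplicate slides.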 As to conditions: Cy5-CALM1 binding fluorescence, higher = more signal.
Assay [6] in a line: probe aWnt5a binding to arrayed compounds – biochemical, biotinylated probe, 635/667 nm fluorescence, primary screen (AID 1113).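 Note: score merges 667 nm fluorescence intensity with signal-to-noise per printed feature.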 The note with it: small-molecule microarray, higher = more signal.
Assay [7] in a line: probe aShh binding to arrayed compounds – biochemical, biotinylated probe, 635/667 nm fluorescence, primary screen (AID 1114).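 Note: probe is biotin-labelled aShh protein from a stem cell growth factor screen; measures binding of labelled protein to compounds printed on the slide; score merges feature fluorescence at 667 nm with signal-to-noise.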 As to conditions: small-molecule microarray, higher = more signal.
Assay [8] can be described thus: probe aNog binding to arrayed compounds – biochemical, biotinylated probe, 635/667 nm fluorescence, primary screen (AID 1115).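 Note: probe is biotinylated aNog protein used at 0.15 µg/mL for 1 h at 4 C; z-score combines 667 nm fluorescence of each spot with its signal to noise.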 As to conditions: small-molecule microarray, higher = more signal.
Assay [9] addresses Torsin-1A-interacting protein 1 (Homo sapiens) (UniProt Q5JTV8). The assay is described as follows: compound microarray binding of lysate hLAP1 – cell lysate, small-molecule microarray, COS7 lysate, 635/667 nm fluorescence, primary screen (AID 1116). As to conditions: 635 nm fluorescence, higher = more signal.
In assay [10] the target is Alpha-bungarotoxin (Bungarus multicinctus) (UniProt P60615). The assay is described as follows: compounds binding labelled alpha-BTX control protein – biochemical, small-molecule microarray, Alexa647 label, 635/667 nm fluorescence, artefact control for SMM control protein annotation, profiling panel (AID 1117). The note with it: alpha-BTX-A647 binding fluorescence, higher = more signal.
Chain of Alpha-bungarotoxin (Bungarus multicinctus) (P60615 whole entry, looked up): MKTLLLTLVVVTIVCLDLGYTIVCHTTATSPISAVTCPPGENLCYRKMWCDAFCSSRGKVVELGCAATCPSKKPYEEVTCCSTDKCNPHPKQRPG

The next assay deals with Albumin (Bos taurus) (UniProt P02769). The assay is described as follows: compounds binding labelled BSA control protein – biochemical, small-molecule microarray, Alexa647 label, 635/667 nm fluorescence, artefact control for SMM control protein annotation, profiling panel (AID 1118).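 Note: score merges 667 nm emission intensity and signal-to-noise per printed compound spot.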 The note with it: BSA-A647 binding, fluorescence 635 nm, higher = more signal.
Chain of Albumin (Bos taurus) (P02769 whole entry, looked up): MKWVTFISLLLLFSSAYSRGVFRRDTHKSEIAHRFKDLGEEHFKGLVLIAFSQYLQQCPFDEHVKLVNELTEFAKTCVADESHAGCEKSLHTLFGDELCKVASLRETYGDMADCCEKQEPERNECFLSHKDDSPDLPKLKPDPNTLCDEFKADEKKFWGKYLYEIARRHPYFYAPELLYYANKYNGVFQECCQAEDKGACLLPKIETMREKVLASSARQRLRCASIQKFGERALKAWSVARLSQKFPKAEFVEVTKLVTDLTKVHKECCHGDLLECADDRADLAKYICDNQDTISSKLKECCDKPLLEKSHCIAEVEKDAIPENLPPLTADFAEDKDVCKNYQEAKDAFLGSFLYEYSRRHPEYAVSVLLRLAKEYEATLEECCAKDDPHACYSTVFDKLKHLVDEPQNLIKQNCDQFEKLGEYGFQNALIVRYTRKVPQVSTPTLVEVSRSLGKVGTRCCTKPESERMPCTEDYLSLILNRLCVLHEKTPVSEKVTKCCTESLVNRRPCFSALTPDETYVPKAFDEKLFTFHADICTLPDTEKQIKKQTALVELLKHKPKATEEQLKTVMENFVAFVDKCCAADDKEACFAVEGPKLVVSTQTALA
A short description of assay [11]: probe aXIP binding to arrayed compounds – biochemical, NeuroSMM set, 635/667 nm fluorescence, primary screen (AID 1119).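 Note: probe is the protein aXip251-270 applied at 1 µg/mL to compound-printed slides; binding of probe to printed compounds measured as 667 nm fluorescence plus signal to noise.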 The note with it: small-molecule microarray, higher = more signal, called active from +8 up or from −8 down.
Assay [12] in a line: probe aNOTCH3 binding on compound microarray – biochemical, small-molecule microarray, 635/667 nm fluorescence, primary screen (AID 1120).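 Note: probe is a biotin-tagged antibody raised against NOTCH3 rather than NOTCH3 protein; score merges spot fluorescence near 667 nm with spot signal to noise.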 The note with it: higher = more signal.
Assay [13] can be described thus: probe aNOTCH2 binding on compound microarray – biochemical, small-molecule microarray, 635/667 nm fluorescence, primary screen (AID 1121).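 Note: score merges feature fluorescence read at 667 nm with its signal to noise.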 The note with it: higher = more signal.
Assay [14] deals with Carbonic anhydrase 2 (Homo sapiens) (UniProt P00918). The assay is described as follows: compounds binding carbonic anhydrase 2 – biochemical, small-molecule microarray, Alexa647-labelled CAII, profiling panel (AID 1122). The note with it: CAII-A647 binding fluorescence, higher = more signal.
Assay [15] is described as follows: COS7 lysate on small-molecule microarray, probe aHis, 635 nm (AID 1123).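 Note: z-score combines 667nm fluorescence intensity with signal-to-noise per printed compound spot.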 As to conditions: COS7 cell lysate, fluorescence, higher = more signal.
The nature of assay [16]: probe aLAP1 signal on lysate-treated microarray – cell lysate, small-molecule microarray, COS7 lysate, primary screen (AID 1124).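 Note: lysate comes from COS7 cells expressing LAP1 and is applied at 0.3 µg/mL; score merges spot fluorescence near 667 nm with signal-to-noise over triplicate slides.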 The note with it: probe aLAP1, fluorescence, higher = more signal.
In the next assay the test system is Sam68 (KHDRBS1). The assay is described as follows: compounds binding KHDRBS1 protein – biochemical, small-molecule microarray, 635 nm fluorescence, primary screen (AID 1125).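 Note: score merges 667 nm channel intensity with signal to noise over triplicate slides.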 As to conditions: higher = more signal.
In assay [17] the test system is Chordin-like protein 2 (CHRDL2). The assay is described as follows: compounds binding chordin-like 2 – biochemical, small-molecule microarray, 635 nm fluorescence, primary screen (AID 1126).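 Note: printed compound slides probed with Chrdl2 protein at 4 µg/mL for 1 h at 4 C; score merges 667 nm emission intensity with signal to noise over three replicate slides.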 The note with it: fluorescence 635 nm, higher = more signal.
For assay [18], the target named is Concanavalin-A (Canavalia ensiformis) (UniProt P02866). The assay is described as follows: compounds binding concanavalin A lectin – biochemical, small-molecule microarray, Alexa647 label, 635 nm, artefact control for SMM control protein annotation, primary screen (AID 1127).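 Note: z combines 667 nm emission intensity with signal-to-noise across three replicate slides.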 The note with it: ConA-A647 binding fluorescence, higher = more signal.
Chain of Concanavalin-A (Canavalia ensiformis) (P02866 whole entry, looked up): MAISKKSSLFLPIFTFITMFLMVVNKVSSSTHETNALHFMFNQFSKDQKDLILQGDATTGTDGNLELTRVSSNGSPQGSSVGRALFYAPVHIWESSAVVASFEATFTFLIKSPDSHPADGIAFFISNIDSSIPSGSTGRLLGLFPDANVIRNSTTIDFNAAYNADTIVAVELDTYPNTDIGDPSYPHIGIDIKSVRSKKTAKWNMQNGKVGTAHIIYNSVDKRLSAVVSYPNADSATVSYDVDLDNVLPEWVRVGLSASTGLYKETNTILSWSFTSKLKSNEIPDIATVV

Active and inactive are the calls of the source.

Chain of Left-right determination factor 2 (Homo sapiens) (O00292 whole entry, looked up): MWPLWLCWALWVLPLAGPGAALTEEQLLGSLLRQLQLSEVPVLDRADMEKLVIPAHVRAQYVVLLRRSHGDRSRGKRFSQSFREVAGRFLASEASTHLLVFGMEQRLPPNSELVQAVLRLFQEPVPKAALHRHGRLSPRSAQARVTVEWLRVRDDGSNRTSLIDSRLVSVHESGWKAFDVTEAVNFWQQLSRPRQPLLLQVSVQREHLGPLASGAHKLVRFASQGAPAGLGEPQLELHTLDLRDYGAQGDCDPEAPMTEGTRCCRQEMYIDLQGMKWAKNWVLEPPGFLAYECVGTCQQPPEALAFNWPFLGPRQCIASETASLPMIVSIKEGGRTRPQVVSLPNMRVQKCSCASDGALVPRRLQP
Chain of Torsin-1A-interacting protein 1 (Homo sapiens) (Q5JTV8 whole entry, looked up): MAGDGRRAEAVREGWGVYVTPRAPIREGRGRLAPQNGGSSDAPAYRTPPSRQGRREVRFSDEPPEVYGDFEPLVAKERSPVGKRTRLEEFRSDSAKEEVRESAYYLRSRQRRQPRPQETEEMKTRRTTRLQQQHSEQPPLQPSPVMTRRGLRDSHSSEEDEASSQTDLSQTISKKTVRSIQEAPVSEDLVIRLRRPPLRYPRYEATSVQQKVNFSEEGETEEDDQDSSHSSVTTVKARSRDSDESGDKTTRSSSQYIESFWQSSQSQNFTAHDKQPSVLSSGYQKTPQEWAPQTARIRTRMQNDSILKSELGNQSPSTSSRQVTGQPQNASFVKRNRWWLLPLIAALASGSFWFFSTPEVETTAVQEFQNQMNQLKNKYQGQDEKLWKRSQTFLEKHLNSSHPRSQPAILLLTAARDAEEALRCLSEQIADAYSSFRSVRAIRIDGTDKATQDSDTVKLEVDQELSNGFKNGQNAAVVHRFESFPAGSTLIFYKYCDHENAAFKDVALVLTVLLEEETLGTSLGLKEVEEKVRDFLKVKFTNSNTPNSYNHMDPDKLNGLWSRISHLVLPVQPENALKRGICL

Consider `CCOC(=O)C1=CC[C@@H](c2ccccc2)N(S(=O)(=O)c2ccc(C)cc2)[C@H]1C=C(C)C`, for which the composite z-score in assay [1] is 1.45; in [3], 0.407; in assay [4] it was 0.808; in assay [5], -0.0374; in [6], 0.055; in assay [7], 0.199. The composite z-score was 1.06 in [8]; 0.647 in assay [9]; 0.162 in assay [10]; 0.856 with Albumin (Bos taurus); 0.31 in [12]; -0.0209 in assay [13]. In addition, the composite z-score worked out at 0.491 in [14]; 2.14 in [15]; 0.149 in assay [16]; 1.3 with Sam68 (KHDRBS1); 0.542 in [17]; 0.947 in [18]. Further, the z-score in assay [2] is -2.21. The composite Z-score in [11] is 0.325 (inactive).

In the case of `O=C1C[C@@](C(=O)O)(c2ccc([N+](=O)[O-])cc2)[C@@H](c2ccc(CO)cc2)N1CC12CC3CC(CC(C3)C1)C2`, the composite z-score was 1.4 in assay [1]; 0.408 in assay [3]; 1.09 in assay [4]; 0.472 in [5]; -0.172 in [6]; 0.358 in assay [7]. Moreover, the composite z-score in assay [8] came out at 0.995; in [9] it was 1.41; in assay [10], 1.2; with Albumin (Bos taurus), 0.656; in assay [12], 0.18; in assay [13] it was 0.0362. Besides, the composite z-score in assay [14] was 0.46; in [15] it was 1.74; in [16], 0.611; in the assay with Sam68 (KHDRBS1), 1.19; in assay [17] it was -0.346; in assay [18], 0.687. Moreover, in assay [2], the z-score is -1.94. In addition, the composite Z-score in assay [11] was -0.261 (inactive).

As to `COc1ccc([Si](C)(C)[C@H]2[C@H](CCO)O[C@@]3(C(=O)N(Cc4cccc(N5CCOC5=O)c4)c4ccccc43)[C@@H]2C)cc1`, the composite z-score in assay [1] is 1.1; in assay [3] it was 0.118; in assay [4], 1.4; in assay [5], -0.207; in assay [6], -0.101; in assay [7], 0.0668. In addition, the composite z-score in assay [8] was -0.118; in [9], -0.18; in assay [10], 0.355; in the assay with Albumin (Bos taurus), 0.688; in [12], 0.0203; in [13] it was -0.0942. The composite z-score is 0.281 in assay [14]; 1.04 in [15]; -0.15 in assay [16]; 0.996 with Sam68 (KHDRBS1); -0.0894 in assay [17]; 1.1 in [18]. Besides, in [2], the z-score is -4.39. In addition, the composite Z-score in assay [11] was 0.207 (inactive).

With `C[N+](C)(C)CCCCCCNC(=O)[C@@H]1C[C@@H]2C(=O)NCC(=O)N2[C@@H]1c1ccc(O)cc1`, the composite z-score was 1.33 in assay [1]; 0.549 in assay [3]; 0.334 in assay [4]; -0.431 in [5]; -0.124 in [6]; -0.244 in assay [7]. The composite z-score is -0.196 in [8]; 1.03 in [9]; 1.9 in assay [10]; -0.356 with Albumin (Bos taurus); 0.0636 in [12]; -0.174 in [13]. In addition, the composite z-score in [14] turned out to be 0.618; in assay [15], 1.69; in assay [16] it was 0.393; in the assay with Sam68 (KHDRBS1) it was 1.06; in [17], 1.3; in assay [18], 0.788. Besides, the z-score in [2] is 1.33. Besides, in assay [11], the composite Z-score is 0.607 (inactive).

`C=CCN1C(=O)[C@@]2(O[C@@H](CCn3cc([C@H](O)c4ccccc4)nn3)[C@H]([Si](C)(C)c3ccc(OC)cc3)[C@H]2C)c2cc(NC(=O)c3ccc(OC)cc3)ccc21`: the composite z-score in [1] is 0.795; in [3], 0.426; in assay [4], 0.607; in assay [5] it was 0.14; in assay [6], -0.0735; in [7], 0.0815. Moreover, the composite z-score in [8] was 0.338; in [9], 0.385; in [10] it was 0.627; with Albumin (Bos taurus), -0.105; in assay [12], -0.0932; in [13], -0.173. Also, the composite z-score came to 0.148 in assay [14]; 0.637 in assay [15]; 0.0719 in assay [16]; 1.03 in the assay on Sam68 (KHDRBS1); 0.271 in [17]; 0.713 in assay [18]. The z-score in assay [2] was -3.99. The composite Z-score in assay [11] was -0.0277 (inactive).
